Only some compounds are listed: those with a hit (about 9.4% of all), similar ones and a draw of the others.
ELG1 DNA repair: blocks ELG1-dependent DNA repair in HEK293T cells; HEK293T ELG1-luciferase reporter, luminescence, 16 h; DNA damage induced by 5-fluorouridine; 2.3% of 330,000 active; Potency, µM (top dose mostly 46.1 µM), for the others: at the top dose activity change, negative = inhibition, actives largely listed as inhibitors; further: on the % scale 0 is the no-effect control and ±100 the full control effect; nearly all actives have a fitted effect of over 55% in size
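Step one: seed 2,000 cells per well. Step two: pin-transfer compound or DMSO alongside 5-fluorouridine. Step three: incubate 16 hr, 37 °C, 5% CO2. Step four: add ONE-Glo, wait 30 min, read luminescence.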
FLuc modulator: inhibits or activates purified firefly luciferase, miR-21 counter-screen. P08659. purified FLuc, Km substrates, luminescence inhibition. Potency, µM (top dose mostly 57.5 µM), for the others: at the highest dose activity change, negative = inhibition, actives largely listed as inhibitors. 6.9% of 360,000 active. AID 588342;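 further: plate controls were vehicle for no effect and reference inhibitor for full effect; nearly all actives have a fitted effect of over 55% in size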
Target sequence (P08659 whole entry, looked up): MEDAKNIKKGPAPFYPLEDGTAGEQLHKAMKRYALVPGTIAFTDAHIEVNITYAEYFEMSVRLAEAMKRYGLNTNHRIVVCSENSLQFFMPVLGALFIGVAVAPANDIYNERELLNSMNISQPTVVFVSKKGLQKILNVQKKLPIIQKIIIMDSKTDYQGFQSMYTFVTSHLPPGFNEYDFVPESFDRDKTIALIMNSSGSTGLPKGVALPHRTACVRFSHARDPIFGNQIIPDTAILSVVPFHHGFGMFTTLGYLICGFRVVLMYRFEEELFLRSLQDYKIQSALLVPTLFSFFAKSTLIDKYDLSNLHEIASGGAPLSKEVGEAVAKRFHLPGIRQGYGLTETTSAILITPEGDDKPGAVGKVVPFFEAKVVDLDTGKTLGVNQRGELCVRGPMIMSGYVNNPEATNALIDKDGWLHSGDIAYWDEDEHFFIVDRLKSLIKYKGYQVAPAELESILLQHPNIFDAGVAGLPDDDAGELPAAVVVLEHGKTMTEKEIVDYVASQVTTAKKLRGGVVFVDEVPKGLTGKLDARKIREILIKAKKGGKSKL
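Purified P. pyralis luciferase, 10 nM final, with Km-level 10 uM D-luciferin and 10 uM ATP in 50 mM Tris acetate pH 7.5, 10 mM Mg acetate, 0.01% Tween-20, 0.05% BSA; 6-point qHTS titration about 60 µM downward; luminescence read.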
SMN2 splice enh: SMN2 splice variant enhancement; HEK293 SMN2-luciferase splicing reporter, luminescence, 30-36 h; Potency, µM (highest dose often 46.1 µM), for the others: at the highest dose activity change, positive = activation, actives largely listed as activators; 2.8% of 210,000 active; further: % of control where 0% means no effect; nearly all actives have a fitted effect of over 55% in size
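qHTS luciferase splicing reporter: luminescence rises when SMN2 exon 7 is included in transfected HEK293 cells. Compound exposure lasted 30-36 h at 37C, with 4.5 mM final sodium butyrate as control, followed by a ONE-Glo read.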
ELG1 genotoxic: inducers of genotoxicity in HEK293T ELG1-luciferase cells. HEK293T ELG1-luciferase reporter, luminescence, 16 h. 1.3% of 330,000 active. Potency, µM (top dose mostly 46 µM), for inactives: top-dose activity change, positive = activation, actives largely listed as activators; further: % of control where 0% means no effect; nearly all actives have a fitted effect of over 60% in size
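Quantitative HTS format in 1536-well plates. HEK293T ELG1-luciferase reporter cells receive test compound and are incubated 16 hr at 37 °C, 5% CO2; ONE-Glo added, 30 min room temperature, then luminescence read.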
NPC1 promoter act: NPC1 promoter activation. Huh7 NPC1 promoter luciferase reporter, 24 h. Potency, µM (doses to about 9.22 µM), for the others: at the top dose activation, most hits filed as activators. 2.4% of 320,000 active; further: % of control where 0% means no effect; nearly all actives have a fitted effect of over 60% in size
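Readout is luciferase luminescence, reflecting NPC1 promoter activation in stably transfected Huh7 cells after 24 h compound exposure at 37 °C in reduced-serum medium with 10% FBS.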
Rab9 promoter act: Rab9 promoter activation. Potency, µM (titrated, usually from 9.22 µM), for the others: at the top dose activation, negative = inhibition, actives largely listed as activators. AID 485297. 2.8% of 320,000 active. Huh7 Rab9 promoter-luciferase reporter, luminescence, 24 h; further: % of control where 0% means no effect; nearly all actives have a fitted effect of over 60% in size
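Measured in stably transfected Huh7 cells bearing a Rab9 promoter–luciferase construct: 24 h compound treatment at 37 °C, followed by luminescence detection.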
* hit, by the source's call; ? = inconclusive; nt = not tested or not shown; [ ] = another dose, or the depositor's remark. The call rests on the fitted dose curve; in most records, active means well fitted curve in the direction sought with a large enough effect; inconclusive means small, poorly fitted or top-dose-only effect, or another doubt; inactive means no such curve, though single readings can be large; an effect the other way counts as inactive or inconclusive. Potency means the concentration at half of the fitted maximal effect.

SMILES	ELG1 DNA repair	FLuc modulator	SMN2 splice enh	ELG1 genotoxic	NPC1 promoter act	Rab9 promoter act
COC(=O)CC(=O)CSc1nc2cc(C(=O)NC(C)C)ccc2c(=O)n1CCc1ccccc1	nt	-2.1%	nt	nt	nt	nt
Cc1ccc(-c2cc(C(=O)N/N=C/c3ccco3)[nH]n2)cc1	?	21.3µM*	15.8%	8.7%	-0.9%	14.6%
Cc1cc(C)c(NC(=O)CSc2nc3ccccc3nc2N2CCCCC2)c(C)c1	nt	-3.2%	-2.6%	nt	nt	nt
CCOC(=O)c1nnn(C(CC)C(=O)Nc2ccc(F)cc2)c1C(=O)OCC (stereo not drawn)	nt	-1.1%	-2.7%	nt	nt	nt
COc1cccc(CNC(=O)C2Cc3cc(S(=O)(=O)N4CCCCCC4)ccc3N2C(C)=O)c1 (stereo not drawn)	nt	-3.3%	nt	nt	nt	nt
O=C1C2C3C=CC(C3)C2C(=O)N1/N=C/c1ccc(-c2ccccc2[N+](=O)[O-])o1 (stereo not drawn)	?	19µM*	?	2.7%	17.2%	23.7%
O=C(CSc1nnc(Nc2ccccc2)s1)Nc1ccc(S(=O)(=O)N2CCOCC2)cc1	?	10.7µM*	-23.0%	-4.3%	-0.5%	1.7%
CC(=O)c1cccc(NC(=S)NC(=O)c2ccccc2)c1	?	7.57µM*	?	?	?	2.24µM*
CCc1cccc(NC(=O)CCc2c(C)nn(-c3ccc(N4CCCCC4)nn3)c2C)c1	-19.3%	10.7µM*	nt	13.6%	24.1%	?
COc1cc2c(cc1OC)C1(Nc3c-2c(C)nn3-c2ccccc2)C(=O)Nc2ccccc21 (stereo not drawn)	?	1.3%	11.0%	-2.6%	0.0%	10.6%
N[C@@H](Cc1nn[nH]n1)C(=O)O	nt	nt	-10.9%[9.22 µM]	nt	nt	nt
C/C(=N\OC(=O)c1ccc(Br)cc1)c1ccccn1	-0.1%	0.536µM*	0.3%	2.1%	-1.0%	-7.5%
CCc1ccc(NC(=O)C(=O)NCC(c2cccnc2)N2CCN(c3ccc(F)cc3)CC2)cc1 (stereo not drawn)	nt	-3.3%	nt	nt	nt	nt
COC(=O)c1sccc1NC(=O)c1ccc2c(c1)OCO2	?	5.8%[2.3 µM]	26.9%	3.5%	-0.4%	-1.9%
CCOC(=O)Cc1csc(SCn2nnc3ccccc3c2=O)n1	9.3%	-2.8%	4.8%	1.5%	3.4%	-0.4%
CCOC(=O)N1CCN(C(=O)c2oc3ccc(S(=O)(=O)N4CCOCC4)cc3c2C)CC1	?	1.0%	-18.5%	-5.6%	1.0%	0.7%
CC1CCCCC1NS(=O)(=O)CCNC(=O)c1ccc2c(c1)OCO2 (stereo not drawn)	1.6%	1.8%	nt	5.6%	-3.2%	-0.4%
CCn1c(SCC#N)nc2c(c1=O)C1(CCCC1)Cc1ccccc1-2	-15.1%	4.6%	2.0%	-4.7%	-7.0%	4.8%
COc1ccc(COc2cc(-c3cccc(OC)c3)nc3ccc(NC(=O)c4ccc(Cl)cc4)cc23)cc1	?	-2.5%	-14.1%	-0.8%	-4.0%	-3.8%
Cc1ccc(S(=O)(=O)c2nc(-c3ccccc3Cl)oc2N(C)C)cc1	?	15.1µM*	nt	?	-3.9%	-0.8%
O=C(O)c1c(-c2ccccc2)oc2ccc(O)cc12	-5.6%	-1.6%	nt	-3.3%	-2.8%	-1.4%
CC(=O)c1sc(NC(=O)c2ccccc2)nc1-c1ccccc1	?	9.53µM*	12.6µM*	?	2µM*	1µM*
CC(C)CCn1c(=O)c2sccc2n2c(CCCC(=O)Nc3ccc(C(C)C)cc3)nnc12	nt	1.9%	nt	nt	nt	nt
Cc1ccc(Nc2c(-c3ccc(N4CCOCC4)cc3)nc3ncccn23)c(C)c1	11.6µM*	19µM*	1.0%	-1.8%	-0.2%	-3.5%
Cc1ccccc1C(=O)Nc1ccc2c(c1)OCCO2	?	2.39µM*	nt	1.83µM*	0.501µM*	0.398µM*
COc1ccc(C(=O)N=c2sc3c(C)ccc(OC)c3n2C)cc1	?	0.601µM*	3.98µM*	0.461µM*	?	?
CC(C)OC(=O)c1c(NC(=O)c2cccs2)sc2c1CCCC2	1.4%	-1.1%	-4.2%	-6.7%	2.9%	5.2%
